ChEMBL document CHEMBL3988442, “University of Dundee, Small-Polar-MMV Screening Library” (2021)

These molecules were tested against T1, Aspartate--tRNA(Asp/Asn) ligase (Mycobacterium tuberculosis (strain ATCC 25618 / H37Rv)) (UniProt P9WFW3) (assay: Assay for Asp RNA synthetase-1 from Mycobacterium tuberculosis). Settings: 30 µM.
T1 sequence (whole entry): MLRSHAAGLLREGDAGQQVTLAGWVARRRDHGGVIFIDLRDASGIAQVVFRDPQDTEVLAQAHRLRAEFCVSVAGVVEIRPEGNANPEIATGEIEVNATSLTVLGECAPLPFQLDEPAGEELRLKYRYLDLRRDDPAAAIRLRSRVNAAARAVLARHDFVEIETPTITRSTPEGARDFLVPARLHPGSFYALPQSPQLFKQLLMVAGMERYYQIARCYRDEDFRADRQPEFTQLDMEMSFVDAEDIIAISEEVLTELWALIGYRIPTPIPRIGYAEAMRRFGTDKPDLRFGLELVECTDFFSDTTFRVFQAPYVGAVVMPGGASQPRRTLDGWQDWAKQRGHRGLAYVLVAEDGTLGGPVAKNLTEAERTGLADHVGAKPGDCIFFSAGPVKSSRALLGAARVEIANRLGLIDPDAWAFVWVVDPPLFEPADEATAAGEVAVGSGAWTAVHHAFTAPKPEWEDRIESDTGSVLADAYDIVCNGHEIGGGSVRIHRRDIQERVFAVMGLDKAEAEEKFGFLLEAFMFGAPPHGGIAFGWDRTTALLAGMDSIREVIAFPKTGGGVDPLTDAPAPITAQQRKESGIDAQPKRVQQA
Assay type: functional
Parameters: scale not given: direction of the effect not stated beside the values

Row | Compound | Percent Effect
1 | CCCn1ccc(C(=O)N2CCOC(c3nc(-c4cccs4)no3)C2)n1 (stereo not given) | 0.28%
2 | O=C(NCCC1CCCO1)c1ccccc1N1CCOCC1 (stereo not given) | -8.37%
3 | O=C(NCCC(=O)N1CCCCCC1)c1c(O)cc(F)cc1F | -0.98%
4 | O=C(c1ccc(-n2ccnc2)nc1)N1CCCC(n2cccn2)C1 (stereo not given) | -4.43%
5 | CCn1ccnc1CN1CCN(CC(O)Cn2cccn2)CC1 (stereo not given) | -1.83%
6 | Cc1ccc(S(=O)(=O)N2CSCC2C(=O)N(C)C2CC2)cc1Cl (stereo not given) | 3.03%
7 | CC(C)n1cc(CN2CCCN(C(=O)c3nccnc3N)CC2)cn1 | 6.6%
8 | CN(C)C[C@H]1OC[C@@H]2CCN(S(=O)(=O)c3ccccc3)C[C@@H]21 | 4.96%
9 | Cn1ccnc1COc1ccc(CO)cc1 | 1.33%
10 | Cc1ccc(-n2nnc(C(=O)Nc3cc(C)nn3C)c2C2CC2)cc1 | -2.8%
11 | CC(NC(=O)NCCCN(C)C)c1ccc2c(c1)CCC(=O)N2 (stereo not given) | -3.92%
12 | CC(C)Cc1nc(OCC(N)=O)c(C#N)c2c1CCC2 | 2.64%
13 | O=C([C@H]1CN(CCc2ccccc2)C[C@H]2OCC[C@@H]12)N1CCCO1 | 1.78%
14 | Cc1cc(C)n(CC(=O)N2CCC(NS(=O)(=O)c3ccccc3)CC2)n1 | 0.878%
15 | CC(=O)N1C[C@@H](c2ccsc2)[C@@H]2CN(Cc3ccccc3)CC[C@@H]21 | 2.13%
16 | Cc1nnc(N2CC[C@H]3C[C@@H](C(=O)NC4CCCC4)O[C@H]3C2)s1 | 0.29%
17 | c1ncn(CC2CCCCN2Cc2csc(C3CCCC3)n2)n1 (stereo not given) | -7.74%
18 | Cc1cc(C(=O)NCC(C)N2CCc3ccccc32)no1 (stereo not given) | -0.278%
19 | Cc1cnc(N2CC3(CCN(C(=O)c4ccoc4)C3)C2)nc1 | 0.713%
20 | Cc1ccc(CC(=O)N2Cc3nccn3CC(Cn3cccn3)C2)cc1 (stereo not given) | 0.0228%

Row | Compound | Percent Effect
21 | CC1COCCN1C(=O)c1cccc(OCc2cscn2)c1 (stereo not given) | -6.86%
22 | Cc1nc(COc2ccc(CNCC3CN(C)CCO3)cc2)cs1 (stereo not given) | 5.51%
23 | CCc1nnc2n1CC(CNCc1ccncc1)CC2 (stereo not given) | -3.51%
24 | Cc1ccc(C(=O)N2CCC(Oc3ccc(F)cc3F)CC2)c(=O)[nH]1 | -4.97%
25 | CCc1ncncc1C(=O)N1CCOC(c2nc(C)n[nH]2)C1 (stereo not given) | -4.06%
26 | COc1c(CNC(c2nccn2C)C(C)C)c(C)nn1C (stereo not given) | 0.122%
27 | COc1cc(/C=C/c2ncc(C(=O)O)s2)cc(Cl)c1O | -0.0437%
28 | O=C(Cn1cc(I)cn1)N1CCc2ccccc2C1 | 2.67%
29 | Cc1nc(-c2ccccc2)n(CC(=O)N(C(C)C)C(C)C)n1 | 4.15%
30 | CC(=O)NCCc1ccc(S(=O)(=O)N(CC(C)C)C(C)C)s1 | 7.1%
31 | Cn1nnc2c1C(COCC1CC1)CN(C(=O)Cc1ccsc1)C2 (stereo not given) | -2.73%
32 | CCCNC(=O)CNC(=O)CCc1ccccc1Br | -2.76%
33 | CC(Cn1cccn1)NCc1csc(-c2ccccc2F)n1 (stereo not given) | -4.2%
34 | CC(C)N1CC(C(=O)NCc2ccnc(-n3cccn3)c2)CC1=O (stereo not given) | -0.3%
35 | CCOC(=O)NC(CNC(=O)CCc1ccccn1)CC(C)C (stereo not given) | 1.17%
36 | O=C1NCCN(CC2CC2)C12CCN(Cc1ccc3c(c1)OCO3)CC2 | 11.3%
37 | COc1cnc(C2(O)CCN(C(=O)c3cccnc3)CC2)c(OC)n1 | 0.313%
38 | O=C(NCCCNC(=O)c1cccc(O)c1)Nc1ccc(F)cc1F | -6.98%
39 | Cc1nc(C)n(CC2CN(CCOCC(F)(F)F)CCO2)n1 (stereo not given) | 3.1%
40 | Cc1occc1C(=O)N1CCC2(CCN(Cc3nccs3)C2)CC1 | 0.208%

Each molecule was assayed against Shiga toxin 2 (Escherichia coli O157:H7) (UniProt P09385+P09386) (assay: E. coli 0.157:H7 Shiga Toxin SOP - stx2 screening assay). Settings: 30 µM.
Assay type: functional
Parameters: scale not given: direction of the effect not stated beside the values

Row | Compound | Percent Effect
41 | CCCn1ccc(C(=O)N2CCOC(c3nc(-c4cccs4)no3)C2)n1 (stereo not given) | -0.831%
42 | O=C(NCCC1CCCO1)c1ccccc1N1CCOCC1 (stereo not given) | -3.88%
43 | O=C(NCCC(=O)N1CCCCCC1)c1c(O)cc(F)cc1F | -11.1%
44 | O=C(c1ccc(-n2ccnc2)nc1)N1CCCC(n2cccn2)C1 (stereo not given) | 28.7%
45 | CCn1ccnc1CN1CCN(CC(O)Cn2cccn2)CC1 (stereo not given) | -31.5%
46 | Cc1ccc(S(=O)(=O)N2CSCC2C(=O)N(C)C2CC2)cc1Cl (stereo not given) | 19.2%
47 | CC(C)n1cc(CN2CCCN(C(=O)c3nccnc3N)CC2)cn1 | -11.2%
48 | CN(C)C[C@H]1OC[C@@H]2CCN(S(=O)(=O)c3ccccc3)C[C@@H]21 | -1.44%
49 | Cn1ccnc1COc1ccc(CO)cc1 | -14.5%
50 | Cc1ccc(-n2nnc(C(=O)Nc3cc(C)nn3C)c2C2CC2)cc1 | 34.4%
51 | CC(NC(=O)NCCCN(C)C)c1ccc2c(c1)CCC(=O)N2 (stereo not given) | 7.67%
52 | CC(C)Cc1nc(OCC(N)=O)c(C#N)c2c1CCC2 | -13.7%
53 | O=C([C@H]1CN(CCc2ccccc2)C[C@H]2OCC[C@@H]12)N1CCCO1 | -9.29%
54 | Cc1cc(C)n(CC(=O)N2CCC(NS(=O)(=O)c3ccccc3)CC2)n1 | 31.2%
55 | CC(=O)N1C[C@@H](c2ccsc2)[C@@H]2CN(Cc3ccccc3)CC[C@@H]21 | -20.6%
56 | Cc1nnc(N2CC[C@H]3C[C@@H](C(=O)NC4CCCC4)O[C@H]3C2)s1 | -4.68%
57 | c1ncn(CC2CCCCN2Cc2csc(C3CCCC3)n2)n1 (stereo not given) | -35.6%
58 | Cc1cc(C(=O)NCC(C)N2CCc3ccccc32)no1 (stereo not given) | -26.5%
59 | Cc1cnc(N2CC3(CCN(C(=O)c4ccoc4)C3)C2)nc1 | -36.5%
60 | Cc1ccc(CC(=O)N2Cc3nccn3CC(Cn3cccn3)C2)cc1 (stereo not given) | -2.6%

Row | Compound | Percent Effect
61 | CC1COCCN1C(=O)c1cccc(OCc2cscn2)c1 (stereo not given) | 0.62%
62 | Cc1nc(COc2ccc(CNCC3CN(C)CCO3)cc2)cs1 (stereo not given) | -13.8%
63 | CCc1nnc2n1CC(CNCc1ccncc1)CC2 (stereo not given) | -13.5%
64 | Cc1ccc(C(=O)N2CCC(Oc3ccc(F)cc3F)CC2)c(=O)[nH]1 | 30.4%
65 | CCc1ncncc1C(=O)N1CCOC(c2nc(C)n[nH]2)C1 (stereo not given) | 0.443%
66 | COc1c(CNC(c2nccn2C)C(C)C)c(C)nn1C (stereo not given) | 16.3%
67 | COc1cc(/C=C/c2ncc(C(=O)O)s2)cc(Cl)c1O | -52.2%
68 | O=C(Cn1cc(I)cn1)N1CCc2ccccc2C1 | -31%
69 | Cc1nc(-c2ccccc2)n(CC(=O)N(C(C)C)C(C)C)n1 | 23.2%
70 | CC(=O)NCCc1ccc(S(=O)(=O)N(CC(C)C)C(C)C)s1 | -42.2%
71 | Cn1nnc2c1C(COCC1CC1)CN(C(=O)Cc1ccsc1)C2 (stereo not given) | -6.94%
72 | CCCNC(=O)CNC(=O)CCc1ccccc1Br | -0.75%
73 | CC(Cn1cccn1)NCc1csc(-c2ccccc2F)n1 (stereo not given) | -6.96%
74 | CC(C)N1CC(C(=O)NCc2ccnc(-n3cccn3)c2)CC1=O (stereo not given) | -49.1%
75 | CCOC(=O)NC(CNC(=O)CCc1ccccn1)CC(C)C (stereo not given) | 0.307%
76 | O=C1NCCN(CC2CC2)C12CCN(Cc1ccc3c(c1)OCO3)CC2 | -21.2%
77 | COc1cnc(C2(O)CCN(C(=O)c3cccnc3)CC2)c(OC)n1 | 17.2%
78 | O=C(NCCCNC(=O)c1cccc(O)c1)Nc1ccc(F)cc1F | -56%
79 | Cc1nc(C)n(CC2CN(CCOCC(F)(F)F)CCO2)n1 (stereo not given) | 8.57%
80 | Cc1occc1C(=O)N1CCC2(CCN(Cc3nccs3)C2)CC1 | -15.8%
